Source: PubChem BioAssay
Activity calls are given as the source filed them.

Legend:
[1] = system: Plasmodium falciparum Sir2 (PF13_0152, Sir2A); assay: pfSir2 binders on small-molecule microarrays, primary screen, biochemical, small-molecule microarray, 635 nm fluorescence (AID 1098); settings: small-molecule microarray binding, fluorescence 635 nm; higher = more signal;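 note: score merges spot fluorescence intensity with its signal-to-noise ratio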
[2] = small-molecule microarray binders of probe aDKK1, primary screen, biochemical, biotinylated probe, 635/667 nm fluorescence (AID 1099); settings: higher = more signal;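 note: score merges 667nm spot fluorescence with signal to noise across triplicate slides; reference of the scale not given here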
[3] = small-molecule microarray binders of probe aCHRDL2, primary screen, biochemical, biotinylated probe, 635/667 nm fluorescence (AID 1100); settings: higher = more signal
[4] = splicing luciferase reporter signal modulators, primary screen, spliceosome inhibition project, cell-based, HEK293, splice +/- reporter (AID 1101); settings: luminescence, 24 h, higher = more signal, called active from +8 up or from −8 down;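 note: HEK293 cells carrying a splicing-competent luciferase reporter gene; test concentration not given here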
[5] = biological target: Fibroblast growth factor 10 (Homo sapiens) (UniProt O15520); assay: FGF10 binders on small-molecule microarrays, primary screen, biochemical, small-molecule microarray, 635 nm fluorescence (AID 1102); settings: FGF10 binding, fluorescence 635 nm, higher = more signal
[6] = system: glycogen synthase kinase-3 (GSK3A per assay name; protocol says GSK3B); assay: GSK3 binders on small-molecule microarrays, primary screen, biochemical, small-molecule microarray, 635 nm fluorescence, GSK3A (AID 1103); settings: small-molecule microarray binding, fluorescence 635 nm; higher = more signal; note: the record names both GSK3A and GSK3B
[7] = biological target: Epidermal growth factor receptor (Homo sapiens) (UniProt P00533); assay: EGFR binders on small-molecule microarrays, primary screen, biochemical, small-molecule microarray, 635 nm fluorescence (AID 1104); settings: EGFR binding, higher = more signal;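 note: score merges 667 nm emission intensity with spot signal to noise over triplicate slides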
[8] = biological target: Follistatin-related protein 3 (Homo sapiens) (UniProt O95633); assay: FSTL3 binders on small-molecule microarrays, primary screen, biochemical, small-molecule microarray, 635 nm fluorescence (AID 1105); settings: FSTL3 binding, higher = more signal;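 note: score merges emission near 667 nm and signal to noise per printed spot across three slides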
[9] = biological target: Dickkopf-related protein 1 (Homo sapiens) (UniProt O94907); assay: DKK1 binders on small-molecule microarrays, primary screen, biochemical, small-molecule microarray, 635 nm fluorescence scan (AID 1106); settings: DKK1 binding, higher = more signal;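 note: score merges emission near 667 nm with signal to noise over three replicate slides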
[10] = system: Inhibin beta A chain (activin A); assay: INHBA (activin A) binders on microarrays, primary screen, biochemical, small-molecule microarray, 635 nm fluorescence scan (AID 1107); settings: small-molecule microarray binding, higher = more signal;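 note: mouse activin A protein probed at 4.33 µg/mL on printed slides; score merges bound-protein fluorescence near 667 nm with spot signal-to-noise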

Sequence of Follistatin-related protein 3 (Homo sapiens) (O95633 whole entry, looked up): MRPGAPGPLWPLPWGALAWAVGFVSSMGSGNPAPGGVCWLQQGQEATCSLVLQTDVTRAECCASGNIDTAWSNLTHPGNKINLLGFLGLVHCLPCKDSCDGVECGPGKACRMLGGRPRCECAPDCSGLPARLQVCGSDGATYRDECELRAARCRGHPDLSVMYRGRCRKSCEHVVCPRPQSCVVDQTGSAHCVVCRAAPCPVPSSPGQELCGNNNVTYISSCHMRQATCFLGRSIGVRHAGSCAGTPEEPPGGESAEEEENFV
Sequence of Dickkopf-related protein 1 (Homo sapiens) (O94907 whole entry, looked up): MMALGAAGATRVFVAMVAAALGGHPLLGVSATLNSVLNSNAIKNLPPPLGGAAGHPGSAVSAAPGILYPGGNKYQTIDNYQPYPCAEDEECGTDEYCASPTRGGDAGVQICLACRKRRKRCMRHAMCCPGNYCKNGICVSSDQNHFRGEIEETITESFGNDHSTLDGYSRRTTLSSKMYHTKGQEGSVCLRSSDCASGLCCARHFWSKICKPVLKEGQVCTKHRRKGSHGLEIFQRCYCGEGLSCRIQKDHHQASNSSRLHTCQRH
Sequence of Epidermal growth factor receptor (Homo sapiens) (P00533 whole entry, looked up): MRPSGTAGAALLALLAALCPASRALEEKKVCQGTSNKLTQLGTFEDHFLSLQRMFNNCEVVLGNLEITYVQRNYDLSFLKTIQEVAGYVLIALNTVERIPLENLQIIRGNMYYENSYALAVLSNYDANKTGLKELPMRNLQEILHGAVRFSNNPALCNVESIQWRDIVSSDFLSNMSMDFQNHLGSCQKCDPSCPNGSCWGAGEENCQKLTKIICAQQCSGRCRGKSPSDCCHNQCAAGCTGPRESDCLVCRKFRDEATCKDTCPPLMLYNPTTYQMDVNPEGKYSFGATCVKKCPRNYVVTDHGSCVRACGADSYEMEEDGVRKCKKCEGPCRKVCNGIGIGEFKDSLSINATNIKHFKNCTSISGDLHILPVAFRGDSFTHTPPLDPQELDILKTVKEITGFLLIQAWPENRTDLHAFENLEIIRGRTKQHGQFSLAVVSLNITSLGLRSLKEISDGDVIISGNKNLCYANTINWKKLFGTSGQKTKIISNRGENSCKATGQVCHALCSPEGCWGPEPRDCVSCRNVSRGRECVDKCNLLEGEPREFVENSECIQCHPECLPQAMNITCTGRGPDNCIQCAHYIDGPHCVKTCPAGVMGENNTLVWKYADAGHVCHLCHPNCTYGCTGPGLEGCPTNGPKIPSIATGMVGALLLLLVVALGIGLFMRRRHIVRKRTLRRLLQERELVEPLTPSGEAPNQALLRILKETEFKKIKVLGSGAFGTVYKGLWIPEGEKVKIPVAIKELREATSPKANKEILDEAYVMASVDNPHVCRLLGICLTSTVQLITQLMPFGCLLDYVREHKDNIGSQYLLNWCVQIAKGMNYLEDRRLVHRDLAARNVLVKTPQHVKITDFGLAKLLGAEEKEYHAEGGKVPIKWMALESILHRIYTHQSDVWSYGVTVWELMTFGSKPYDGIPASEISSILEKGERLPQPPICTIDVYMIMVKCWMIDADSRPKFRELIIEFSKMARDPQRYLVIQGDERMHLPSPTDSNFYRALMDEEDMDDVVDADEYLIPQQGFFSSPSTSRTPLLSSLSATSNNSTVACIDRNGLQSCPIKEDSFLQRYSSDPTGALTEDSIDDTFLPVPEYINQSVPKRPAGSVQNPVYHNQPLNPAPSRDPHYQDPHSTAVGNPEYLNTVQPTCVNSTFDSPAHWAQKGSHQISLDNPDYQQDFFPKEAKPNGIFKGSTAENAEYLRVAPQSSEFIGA
Sequence of Fibroblast growth factor 10 (Homo sapiens) (O15520 whole entry, looked up): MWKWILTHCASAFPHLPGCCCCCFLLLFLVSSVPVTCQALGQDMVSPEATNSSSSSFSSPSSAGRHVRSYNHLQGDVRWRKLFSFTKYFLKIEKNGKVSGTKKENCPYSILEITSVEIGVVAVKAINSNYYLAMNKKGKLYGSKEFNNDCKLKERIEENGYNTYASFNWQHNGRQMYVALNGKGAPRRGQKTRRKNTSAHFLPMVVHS

Row | Compound | composite z-score [1] | composite z-score [2] | composite z-score [3] | z-score [4] | composite z-score [5] | composite z-score [6] | composite z-score [7] | composite z-score [8] | composite z-score [9] | composite z-score [10]
1 | [N-]=[N+]=Nc1ccccc1C[C@@]1(C(=O)NCC(O)CO)N=C(c2ccc(OCCCO)cc2)O[C@@H]1c1ccccc1N=[N+]=[N-] (stereo not given in full) | 1.05 | 0.106 | 1.09 | 8.25 (active) | 0.233 | 0.446 | -0.283 | 0.855 | -0.67 | 1.33
2 | [N-]=[N+]=Nc1ccccc1C[C@]1(C(N)=O)COC(c2ccc(OCCCO)cc2)=N1 | 0.219 | 1.07 | 1.04 | -0.32 (inactive) | -0.128 | -0.51 | -0.969 | -1.16 | -1.18 | 1.13
3 | CC(C)N1C(=O)[C@@]2(Cc3ccccc31)c1ccccc1C(=O)N(Cc1ccccc1C(F)(F)F)[C@H]2c1ccc(CO)cc1 | 1.73 | 0.444 | -0.756 | -0.352 (inactive) | 0.178 | 0.366 | 0.0355 | 1.39 | 1.08 | 0.66
4 | COCCCNC(=O)[C@]1(Cc2ccccc2CN=[N+]=[N-])N=C(c2ccc(OCCCO)cc2)O[C@@H]1c1ccccc1N=[N+]=[N-] | 0.427 | 1.36 | 1.38 | -0.486 (inactive) | 0.575 | 0.672 | 0.003 | 0.205 | 0.0122 | 1.4
5 | CCCCCN1CC=CC23O[C@@H]4/C=C\CCCOC(=O)C4[C@H]2C(=O)N(CCO)[C@@H]3C1=O (stereo not given in full) | 1.14 | -0.132 | 0.107 | -1.83 (inactive) | -0.412 | 0.45 | -0.356 | -0.338 | -0.0986 | 1.14
6 | COCCOC(=O)N1C(=O)[C@@]2(c3cc(C#CCC(C(=O)OC)C(=O)OC)ccc31)[C@H](c1ccc(O)cc1)N1[C@H](c3ccccc3)[C@H](c3ccccc3)OC(=O)[C@H]1[C@@H]2C(=O)N1CCc2cc(OC)c(OC)cc2C1 | 1.21 | -0.149 | 0.131 | 0.0333 (inactive) | 1.09 | 1.08 | 0.294 | 0.728 | 0.384 | 0.0348
7 | C=CCNC(=O)[C@H]1[C@@H]2C(=O)O[C@@H](c3ccccc3)[C@@H](c3ccccc3)N2[C@@H](c2ccc(O)cc2)[C@]12C(=O)Nc1ccccc12 | 0.524 | 0.46 | 0.501 | -0.592 (inactive) | 0.28 | -0.471 | -0.705 | -0.693 | -0.101 | 0.169
8 | CC[C@@H]1C=C(C(=O)O)[C@H](c2cccc(Cl)c2)N1S(=O)(=O)c1ccc(C)cc1 | 0.514 | 0.472 | 0.692 | 0.608 (inactive) | 0.0519 | 0.46 | -0.527 | -0.614 | -0.785 | 0.414
9 | COC(=O)[C@@]1(Cc2ccccc2)[C@H]2c3cc(C(=O)N(C)C)n(CCF)c3C[C@H]2CN1C(=O)c1ccccc1 | 1.56 | 1.27 | 1.42 | -1.72 (inactive) | -0.0624 | 0.0979 | -0.469 | 0.0598 | -1.23 | -0.711
10 | O=C1OCCC/C=C\[C@H]2OC34C=CCN(Cc5ccccc5)C(=O)[C@H]3N(CCO)C(=O)[C@@H]4C12 (stereo not given in full) | 1.76 | -0.214 | 0.222 | -1.25 (inactive) | 0.049 | 0.124 | -0.71 | -0.579 | -0.461 | 0.765
11 | COCCOC(=O)N1C(=O)[C@@]2(c3cc(C#CC4=CCCCC4)ccc31)[C@H](c1ccc(O)cc1)N1[C@H](c3ccccc3)[C@H](c3ccccc3)OC(=O)[C@H]1[C@@H]2C(=O)N1CCc2cc(OC)c(OC)cc2C1 | 0.835 | 0.15 | 0.338 | 0.864 (inactive) | 0.415 | 0.202 | 0.0275 | 0.227 | 0.0375 | 0.545
12 | CC(C)C[C@H]1NC(=O)CNC(=O)[C@@]23C(=O)N[C@@H](Cc4ccccc4)C2[C@H](C)[C@@]2(C)O[C@H]2C3/C=C/C/C=C\CNC1=O (stereo not given in full) | 0.288 | -0.129 | -0.671 | 0.187 (inactive) | 0.749 | 0.407 | 0.181 | 0.811 | 0.267 | 1.48
13 | C=CCN1C(=O)[C@@]2(O[C@@H](CCO)[C@H]([Si](C)(C)c3ccc(OC)cc3)[C@H]2C)c2cc(N3CCCCC3=O)ccc21 | 0.774 | -0.0333 | 0.0918 | -2.02 (inactive) | 0.839 | 0.399 | 0.169 | 0.547 | 0.342 | 0.488
14 | COCCCNC(=O)[C@@]1(Cc2ccccc2I)c2ccccc2C(=O)N(Cc2ccccc2C(F)(F)F)[C@H]1c1ccc(CO)cc1 | 0.228 | 0.201 | 0.883 | 0.544 (inactive) | 0.0125 | -0.559 | -1.71 | -0.961 | -1.68 | -0.601
